ADAM10 inh: ADAM10 inhibition, QFRET primary screen. recombinant ADAM10, EDANS/DABCYL FRET peptide cleavage, 3 h. inhibition, % at 7 µM. 370,000 compounds, 0.62% hits. AID 720582;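 active means inhibition above a per-campaign cutoff equal to the mean of compounds falling between control-based bounds plus 3 SD, cut at about 20% in these data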;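 further: 0% = DMSO wells while the 100% control is not disclosed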
Target sequence (O14672 214-748 limits assumed): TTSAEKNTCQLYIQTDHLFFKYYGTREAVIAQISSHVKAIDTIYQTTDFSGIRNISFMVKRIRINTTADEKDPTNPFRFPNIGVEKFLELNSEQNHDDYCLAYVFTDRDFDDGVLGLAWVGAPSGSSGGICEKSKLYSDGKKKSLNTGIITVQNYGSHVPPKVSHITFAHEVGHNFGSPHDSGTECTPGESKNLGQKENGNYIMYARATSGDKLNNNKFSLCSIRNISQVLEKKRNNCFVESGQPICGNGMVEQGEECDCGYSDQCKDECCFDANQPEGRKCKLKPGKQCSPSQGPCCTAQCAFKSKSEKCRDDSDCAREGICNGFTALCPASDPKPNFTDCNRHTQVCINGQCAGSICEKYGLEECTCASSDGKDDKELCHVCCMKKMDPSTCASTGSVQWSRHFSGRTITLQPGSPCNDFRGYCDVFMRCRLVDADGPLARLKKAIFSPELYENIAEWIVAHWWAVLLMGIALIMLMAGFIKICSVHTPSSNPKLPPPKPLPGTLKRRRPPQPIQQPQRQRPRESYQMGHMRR
KLK7 zymogen act: activators of human kallikrein-7 zymogen. 370,000 compounds, 0.9% hits. activation, % at 7 µM. AID 652039. purified proKLK7, EDANS-DABCYL substrate fluorescence; 100% is mature enzyme control, 0% vehicle. P49862;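 active means activation above the mean of all tested compounds plus 3 SD, computed per campaign excluding outliers beyond control limits, cut at about 13% in these data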
PLC-beta3 inh: blocks human PLC-beta3 enzyme activity; Q01970; Purified PLC-beta3, fluorogenic substrate, fluorescence; inhibition, % at 12.2 µM; 370,000 compounds, 0.18% hits; AID 720704; in the data active means inhibition above about 11%;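 further: 0% = median of compound wells on plate and 100% = full blocker control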
PLC-gamma1 inh: blocks human PLC-gamma1 enzyme activity; inhibition, % at 12.2 µM; P19174; AID 720700; purified PLC-gamma1, fluorogenic substrate, fluorescence; 370,000 compounds, 0.84% hits; in the data active means inhibition above about 9.5%
ADAM17 inh: inhibitors of human ADAM17 | P78536 | recombinant ADAM17, EDANS/DABCYL FRET peptide cleavage | inhibition, % at 6.95 µM | 370,000 compounds, 0.83% hits | AID 720648;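 active means inhibition above the mean of compounds lying between control limits plus 3 SD, set per campaign, cut at about 8.5% in these data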;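 further: 0% = DMSO-only wells as the low control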
ADAM10 confirm: human ADAM10 inhibition, confirmation; shares compounds with ADAM10 inh; ADAM10 QFRET peptide cleavage, EDANS fluorescence; inhibition, % at 6.95 µM; 2,100 compounds, 1% hits; AID 743208;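 active means inhibition above about 20% chosen separately for each screening run, limit read from the data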;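 further: 0% = DMSO wells and 100% = marimastat wells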
ADAM17 ctr: counter-screen for ADAM10 exosite inhibitors: inhibitors of human ADAM17. shares compounds with ADAM10 inh. ADAM17 QFRET peptide cleavage, EDANS fluorescence. inhibition, % at 6.95 µM. 2,100 compounds, 0.5% hits. AID 743214;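 active means mean triplicate inhibition above the solvent-only control wells' mean plus 3 SD, cut at about 12% in these data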;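 further: 0% = DMSO wells and 100% = marimastat wells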
An asterisk follows results filed as active; i = inactive; nt = no result shown; ! = not active in a repeat. In the library only some 2.9% were active in any assay of this set; here they are far more common.

SMILES | ADAM10 inh | KLK7 zymogen act | PLC-beta3 inh | PLC-gamma1 inh | ADAM17 inh | ADAM10 confirm | ADAM17 ctr
CC(=O)N[C@@H](Cc1c[nH]c2ccccc12)C(=O)OCc1cc(C(F)(F)F)cc(C(F)(F)F)c1 | 24* | 0 | -1 | 1 | 3 | -1 | -1
O=C(Cc1ccccc1Cl)Nc1ccc(S(=O)(=O)Nc2nccs2)cc1 | 3 | 0 | -8 | 1 | -4 | nt | nt
COc1ccc(Nc2nc(-c3ccccc3O)nc3ccccc23)cc1 | 21* | -68 | -147 | -104 | 5 | 10 | 3
Cc1ccc(CNCCNCCO)s1 | 4 | 1 | -4 | 0 | -2 | nt | nt
CCc1nc(N)nc(N)c1-c1ccc(Cl)cc1 | -6 | -1 | -1 | -1 | -8 | nt | nt
OC(c1cccc(Cl)c1)c1nc(-c2ccccc2)cs1 (stereo not given) | 3 | 0 | -5 | 0 | 0 | nt | nt
O=C(N[C@@H]1CCC(=O)N(CC[C@H](Oc2ccccc2)c2ccccc2)CC1)OCc1ccccc1 | 20* | 0 | 7 | 0 | 3 | 5 | 2
CCOC(=O)C1=C(N)N(c2ccccc2)C2=C(C(=O)CCC2)C1c1cccnc1 (stereo not given) | 0 | 0 | -3 | 1 | -5 | nt | nt
C/C(=N\N=C(/N)SC1CC(=O)N(c2cccc(Cl)c2)C1=O)c1cccs1 (stereo not given) | 27* | -1 | -23 | 6 | 8 | 5 | 2
O=C(Nc1ccccc1-c1ccccc1)C1CCC1 | 8 | 0 | 3 | 1 | -1 | nt | nt
CCOC(=O)c1c(NC(=O)CSc2n[nH]c(-c3ccco3)n2)sc(C)c1C | 22* | 0 | -5 | -4 | 4 | 0 | 0
O=C(NCc1ccc(F)cc1)c1cccc2c1C(=O)c1ccc(N3CCC(N4CCCCC4)CC3)cc1S2(=O)=O | -10 | 1 | -120 | -91 | -2 | nt | nt
O=C(c1ccccc1F)N1C(=O)c2cccc3cccc1c23 | -27 | 8 | -120 | -77 | -10 | nt | nt
Cc1cccc(OCCC(=O)Nc2c(C)n(C)n(-c3ccccc3)c2=O)c1 | -4 | 0 | 0 | 3 | -7 | nt | nt
Oc1ccccc1CN(Cc1ccco1)CC(O)COCc1ccc(Cl)cc1 (stereo not given) | 23* | -1 | -1 | -3 | 9 | 3 | 1
Cc1cc(C)nc(SCCn2c(N3CC(C)OC(C)C3)nc3c2c(=O)n(C)c(=O)n3C)n1 (stereo not given) | -4 | -1 | -6 | 0 | -5 | nt | nt
COc1ccc(N2CCN(Cc3nc(N)nc(Nc4ccc(C)c(Cl)c4)n3)CC2)cc1 | 21* | 1 | 3 | 1 | 5 | 1 | 0
COc1ccc(N2CCN(C3CCCN(C(=O)c4ccoc4)C3)CC2)cc1 (stereo not given) | 2 | -1 | -9 | -3 | -2 | nt | nt
O=[N+]([O-])c1cc(S(=O)(=O)Nc2cccc(C(F)(F)F)c2)ccc1-n1nnc2ccccc21 | 23* | 0 | -5 | 1 | 6 | -1 | 0
CCOc1ccc(C2CC(c3ccccc3C)n3ncnc3N2)cc1 (stereo not given) | -20 | 0 | -9 | -5 | -7 | nt | nt
O=C(N/N=C/c1c(Nc2cccc(C(F)(F)F)c2)nc2ccccn2c1=O)c1ccccc1[N+](=O)[O-] | 32* | 1 | -3 | -2 | 1 | 0 | 0
O=C(NN1C(=O)C2C(c3ccccc3)C=CC(c3ccccc3)C2C1=O)c1cccc(Br)c1 (stereo not given) | 21* | 0 | -12 | -9 | 8 | 10 | 5
CC(C)(C)c1ccc(-c2nc(C#N)c(NCc3ccncc3)o2)cc1 | -182 | -8 | -52 | -33 | -60 | nt | nt
Oc1ccc(Cl)c(CN2CCN(c3ncc(Cc4ccccc4)cn3)CC2)c1 | 25* | 1 | 3 | 5 | 14* | 5 | 3
Cc1ccc(OCC(=O)N/N=C/c2cn(Cc3ccccc3)c3ccccc23)cc1 | 23* | 0 | 0 | 2 | 6 | 1 | 2
SMILES | ADAM10 inh | KLK7 zymogen act | PLC-beta3 inh | PLC-gamma1 inh | ADAM17 inh | ADAM10 confirm | ADAM17 ctr
COc1cc(Br)cc(CNc2ccc(F)c([N+](=O)[O-])c2)c1O | 20* | 0 | -2 | 0 | 6 | 4 | 1
O=C(NCc1ccc(F)cc1)c1cnc(-c2ccccn2)nc1C(F)(F)F | 66* | 0 | 1 | 1 | -5 | 2 | 0
Cc1ccc(S(=O)(=O)N2C[C@@H]3[C@H]4CC[C@H](C4)[C@@H]3[C@@H](C)C2CC(=O)c2ccccc2)cc1 (stereo not given in full) | -3 | 0 | 6 | 4 | 0 | nt | nt
O=C(CSc1nnc(-c2ccccc2)c(-c2ccccc2)n1)NCC1CCCO1 (stereo not given) | 7 | 0 | 4 | 0 | 1 | nt | nt
COc1ccc2cc(C(c3nnnn3C3CCCC3)N3CCc4ccccc4C3)c(=O)[nH]c2c1 (stereo not given) | -29 | -1 | -36 | -22 | -10 | nt | nt
CCCOc1ccc(C(=O)CCC(=O)OCC(=O)N2CCN(S(=O)(=O)c3ccc(C)cc3C)CC2)cc1 | 21* | 0 | -6 | -2 | 8 | 5 | 1
Cc1[nH]nc(-c2ccc(O)cc2O)c1-c1ccc(Cl)cc1 | 20* | 0 | 0 | -2 | 7 | 2 | 0
Cc1nc(-c2cccc(NS(=O)(=O)c3ccc4ccccc4c3)c2)cs1 | 26* | 0 | -5 | -2 | 8 | 8 | 2
CC1=NNC(=O)/C1=C\c1cn(-c2ccccc2)nc1-c1ccccc1 | 24* | -1 | 3 | 10* | 16* | 6 | 2
O=C(Cc1cccc(C(F)(F)F)c1)Nc1cccc(S(=O)(=O)N2CCCC2)c1 | 20* | 0 | -26 | 4 | 3 | 1 | 1
O=c1c(-c2ccc(Br)cc2)coc2c(CN3CCCCC3)c(O)ccc12 | -408 | 9 | i | -463 | -169 | nt | nt
COc1cc(C(=O)NNC(=S)NC(=O)c2ccc3c(c2)OCO3)cc(OC)c1OC | 22* | 0 | -3 | 2 | 6 | 3 | 3
COc1cc2c(cc1OC)C(c1c(Cl)cccc1Cl)=NCC2 | -15 | 4 | -127 | -92 | 1 | nt | nt
CNC(=S)NNC(=O)c1noc(C)c1C(=O)N1CCN(C(c2ccccc2)c2ccccc2)CC1 | 32* | 0 | 10 | 7 | 6 | -1 | 0
CNc1cncc(-c2cccc(C(C)=O)c2)n1 | -20 | 0 | -9 | -6 | -6 | nt | nt
COc1ccccc1N1C(=O)S/C(=C\c2ccc(C)s2)C1=O | 3 | -1 | -2 | -1 | 0 | nt | nt
CC(C)(C)S(=O)N1Cc2cc(C(=O)N[C@@H]3CCN(Cc4ccccc4)C3)nc(-c3cccc(-c4cc5ccccc5o4)c3)c2[C@@H]1CCO (stereo not given in full) | 20* | -1 | -5 | -5 | 6 | 18 | 9
COc1ccc(OCCNC(=S)Nc2cccc3ccccc23)cc1 | -2 | -1 | -1 | -1 | 3 | nt | nt
COc1ccccc1NC(=O)c1ccccc1NC(=O)c1cccs1 | 21* | 1 | 0 | 1 | 2 | 2 | 0

Screening data as filed in PubChem.
